This is part of a sample that, as a whole, favours compounds with a hit. Of some 83,000 tested, about 20% had one in any assay.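 96-well plates, one dose, 48 hours. Percent growth reported; active if below 10.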 The source made the active and inactive calls.
Experiments:
Test in all cases: NCI-60 one-dose screen, 48 h (100 = growth as untreated, 0 = no growth, -100 = all killed)
Details in all cases: 10 µM unless noted
RPMI-8226 leukemia = test system: RPMI-8226 leukemia
OVCAR-8 ovarian = test system: OVCAR-8 ovarian
OVCAR-5 ovarian = test system: OVCAR-5 ovarian
OVCAR-4 ovarian = test system: OVCAR-4 ovarian
SK-OV-3 ovarian = test system: SK-OV-3 ovarian
IGROV1 ovarian = test system: IGROV1 ovarian
OVCAR-3 ovarian = test system: OVCAR-3 ovarian
HS 578T breast = test system: HS 578T breast
NCI/ADR-RES ovarian = test system: NCI/ADR-RES ovarian
T-47D breast = test system: T-47D breast

Measured: growth

O=c1oc2ccc(I)cc2c(=O)n1-c1ccc(I)cc1F
active: RPMI-8226 leukemia -31.2% | OVCAR-8 ovarian 9.03% | SK-OV-3 ovarian 0.665% | OVCAR-3 ovarian 7.88% | HS 578T breast -4.47% | NCI/ADR-RES ovarian 9.94% | T-47D breast -3.25%
inactive: OVCAR-5 ovarian 27.1% | OVCAR-4 ovarian 16.7% | IGROV1 ovarian 15.9%

Cc1[nH]c2ccccc2c(=O)c1CC=C(Cl)Cl
active: RPMI-8226 leukemia -20.7% | OVCAR-8 ovarian -84% | OVCAR-4 ovarian -18.6% | T-47D breast -26.4%
inactive: OVCAR-5 ovarian 40.1% | SK-OV-3 ovarian 86.5% | IGROV1 ovarian 29.4% | OVCAR-3 ovarian 40.9% | HS 578T breast 84.2% | NCI/ADR-RES ovarian 52.4%

CCCC(=O)CC(C)=O.CCCC(=O)CC(C)=O.[Cu]
inactive: RPMI-8226 leukemia 102% | OVCAR-8 ovarian 93.1% | OVCAR-5 ovarian 117% | OVCAR-4 ovarian 113% | SK-OV-3 ovarian 77.3% | IGROV1 ovarian 103% | OVCAR-3 ovarian 116% | HS 578T breast 110% | NCI/ADR-RES ovarian 101% | T-47D breast 77.1%

COc1ccc(Cn2c(Br)c3c(c2Br)-c2nc(N)sc2CC3)cc1
active: OVCAR-3 ovarian 7.35%
inactive: RPMI-8226 leukemia 27.3% | OVCAR-8 ovarian 41% | OVCAR-5 ovarian 91.4% | OVCAR-4 ovarian 47.8% | SK-OV-3 ovarian 24% | IGROV1 ovarian 34.7% | HS 578T breast 34.1% | NCI/ADR-RES ovarian 18.5% | T-47D breast 50.4%

O=C(Nc1ccc(-c2nc3cc4ccccc4cc3[nH]2)cc1)c1cccc(Br)c1
active: OVCAR-8 ovarian 7.87%
inactive: RPMI-8226 leukemia 23% | OVCAR-5 ovarian 73.7% | OVCAR-4 ovarian 63.7% | SK-OV-3 ovarian 43.8% | IGROV1 ovarian 33.2% | OVCAR-3 ovarian 25.9% | HS 578T breast 83.5% | NCI/ADR-RES ovarian 39.2% | T-47D breast 54%

CCOc1cccc(/C=N\Nc2nc(=O)cc(C(=O)OC)s2)c1O
inactive: RPMI-8226 leukemia 57.6% | OVCAR-8 ovarian 66.9% | OVCAR-5 ovarian 92.9% | OVCAR-4 ovarian 49.3% | SK-OV-3 ovarian 95.6% | IGROV1 ovarian 61.8% | OVCAR-3 ovarian 29.7% | HS 578T breast 90.4% | NCI/ADR-RES ovarian 32.3% | T-47D breast 37.8%

O=C(Nc1ccc(Br)cc1F)c1cc(I)ccc1O
active: RPMI-8226 leukemia -8.84% | OVCAR-8 ovarian 9.66% | SK-OV-3 ovarian -10.4% | OVCAR-3 ovarian 4.89% | HS 578T breast 7.43% | NCI/ADR-RES ovarian 4.84% | T-47D breast -14%
inactive: OVCAR-5 ovarian 24.2% | OVCAR-4 ovarian 15.4% | IGROV1 ovarian 16.6%

CC1=C(CC(=O)c2cccc([N+](=O)[O-])c2)C(=O)c2ccccc2C1=O
inactive: OVCAR-5 ovarian 37.5% | SK-OV-3 ovarian 30.5% | NCI/ADR-RES ovarian 30.9%
active: RPMI-8226 leukemia -7.18% | OVCAR-8 ovarian 9.43% | OVCAR-4 ovarian -89.2% | IGROV1 ovarian -61.1% | OVCAR-3 ovarian -94% | HS 578T breast -20.6% | T-47D breast -10.2%

CCCCCCn1c(=N)n(CC(O)COc2cccc(C)c2)c2ccccc21 (stereo not given)
active: RPMI-8226 leukemia -24.8% | OVCAR-8 ovarian -67.1% | OVCAR-5 ovarian -7.84% | OVCAR-4 ovarian -31.9% | IGROV1 ovarian -58.1% | HS 578T breast -5.09% | NCI/ADR-RES ovarian -2.54%
inactive: SK-OV-3 ovarian 37.3% | OVCAR-3 ovarian 23.3% | T-47D breast 52.6%

O=C(CCc1nnc2sc(Cc3ccccc3Cl)nn12)c1nc2ncccc2[nH]1
inactive: RPMI-8226 leukemia 103% | OVCAR-8 ovarian 93.4% | OVCAR-5 ovarian 93.3% | OVCAR-4 ovarian 92.5% | SK-OV-3 ovarian 108% | IGROV1 ovarian 79.6% | OVCAR-3 ovarian 96.9% | HS 578T breast 88.7% | NCI/ADR-RES ovarian 95.4% | T-47D breast 90.6%

COc1ccc(-c2nsc3c2NC(=O)CC3c2ccsc2)cc1 (stereo not given)
inactive: RPMI-8226 leukemia 21.5% | OVCAR-8 ovarian 30.7% | OVCAR-5 ovarian 33% | OVCAR-4 ovarian 31.1% | IGROV1 ovarian 15.7% | HS 578T breast 32.5% | NCI/ADR-RES ovarian 22.2% | T-47D breast 62.7%
active: SK-OV-3 ovarian -4.77% | OVCAR-3 ovarian -39.3%

COc1ccc(-n2c(C(O)c3ccccc3)nn(CN3CCOCC3)c2=S)cc1 (stereo not given)
inactive: RPMI-8226 leukemia 88.9% | OVCAR-8 ovarian 107% | OVCAR-5 ovarian 101% | OVCAR-4 ovarian 96.1% | SK-OV-3 ovarian 101% | IGROV1 ovarian 96.6% | OVCAR-3 ovarian 124% | HS 578T breast 93.3% | NCI/ADR-RES ovarian 107% | T-47D breast 90.4%

COc1ccc(/C=C2\SC(=Nc3ccccc3)NC2=O)cc1
active: RPMI-8226 leukemia -50.9% | OVCAR-8 ovarian -81.2% | OVCAR-5 ovarian -77.8% | OVCAR-4 ovarian -49.4% | SK-OV-3 ovarian -54.1% | IGROV1 ovarian -78.2% | OVCAR-3 ovarian -69.4% | HS 578T breast -47.5% | NCI/ADR-RES ovarian -8.71% | T-47D breast -72.8%

O=C(O)CCC(=O)c1ccc(C2CCCCCC2)cc1
inactive: RPMI-8226 leukemia 95.8% | OVCAR-8 ovarian 102% | OVCAR-5 ovarian 105% | OVCAR-4 ovarian 102% | SK-OV-3 ovarian 103% | IGROV1 ovarian 101% | OVCAR-3 ovarian 105% | HS 578T breast 102% | NCI/ADR-RES ovarian 102% | T-47D breast 96.2%

CC(=O)n1cc(-c2c[nH]c3ccccc23)c(-c2ccc(Cl)cc2)n1
inactive: RPMI-8226 leukemia 86.5% | OVCAR-8 ovarian 96.8% | OVCAR-5 ovarian 94.2% | OVCAR-4 ovarian 62% | SK-OV-3 ovarian 95.9% | IGROV1 ovarian 74.9% | OVCAR-3 ovarian 90% | HS 578T breast 94% | NCI/ADR-RES ovarian 86.4% | T-47D breast 72.7%

CCOC(=O)C1(C(=O)OCC)N=C(c2ccccc2)C=C1c1ccccc1
inactive: RPMI-8226 leukemia 61.6% | OVCAR-8 ovarian 87.2% | OVCAR-5 ovarian 97.8% | OVCAR-4 ovarian 81.6% | SK-OV-3 ovarian 105% | IGROV1 ovarian 92.4% | OVCAR-3 ovarian 86.9% | HS 578T breast 94.9% | NCI/ADR-RES ovarian 76.5% | T-47D breast 62.2%

COc1ccc(C2=NN(/C=C3\SC(=O)NC3=Nc3ccc(F)cc3)C(c3ccc(F)cc3)C2)cc1 (stereo not given)
inactive: RPMI-8226 leukemia 88.7% | OVCAR-8 ovarian 95.3% | OVCAR-5 ovarian 96.1% | OVCAR-4 ovarian 101% | SK-OV-3 ovarian 102% | IGROV1 ovarian 97.9% | OVCAR-3 ovarian 104% | HS 578T breast 99% | NCI/ADR-RES ovarian 103% | T-47D breast 89.7%

COc1cc(-c2c3c(cn2S(=O)(=O)c2ccccc2)-c2nc(N)sc2CC3)cc(OC)c1OC
active: OVCAR-3 ovarian -43.5%
inactive: RPMI-8226 leukemia 25.3% | OVCAR-8 ovarian 32.7% | OVCAR-5 ovarian 43.4% | OVCAR-4 ovarian 56% | SK-OV-3 ovarian 12.6% | IGROV1 ovarian 31.6% | HS 578T breast 23% | NCI/ADR-RES ovarian 14.9% | T-47D breast 44%

Nc1ccc(-c2nc3cc(Oc4ccc(Oc5ccc6[nH]c(-c7ccc(N)cc7)nc6c5)cc4)ccc3[nH]2)cc1
inactive: RPMI-8226 leukemia 101% | OVCAR-8 ovarian 91.3% | OVCAR-5 ovarian 113% | OVCAR-4 ovarian 114% | SK-OV-3 ovarian 98.7% | IGROV1 ovarian 120% | OVCAR-3 ovarian 122% | HS 578T breast 108% | NCI/ADR-RES ovarian 103% | T-47D breast 77.3%

Nc1nonc1-n1nncc1-c1cccnc1
inactive: RPMI-8226 leukemia 105% | OVCAR-8 ovarian 111% | OVCAR-5 ovarian 110% | OVCAR-4 ovarian 98.8% | SK-OV-3 ovarian 104% | IGROV1 ovarian 103% | OVCAR-3 ovarian 116% | HS 578T breast 101% | NCI/ADR-RES ovarian 105% | T-47D breast 93.9%

CC[C@]1(O)C[C@@H]2CN(CCc3c([nH]c4ccccc34)[C@@](C(=O)OC)(c3cc4c(cc3OC)N(C)[C@H]3[C@@](O)(C(=O)OC)[C@H](OC(C)=O)[C@]5(CC)C=CCN6CC[C@]43[C@@H]65)C2)C1
active: IGROV1 ovarian 9.76% | OVCAR-3 ovarian -4.09% | NCI/ADR-RES ovarian -19.8%
inactive: RPMI-8226 leukemia 11.3% | OVCAR-8 ovarian 21.5% | OVCAR-5 ovarian 17.4% | OVCAR-4 ovarian 33.7% | SK-OV-3 ovarian 43.5% | HS 578T breast 15.8% | T-47D breast 68.6%

O=C1NC(=O)C(=Cc2cn(Cc3cn(Cc4ccc(Cl)cc4Cl)nn3)c3ccccc23)C(=O)N1
inactive: RPMI-8226 leukemia 83% | OVCAR-8 ovarian 83% | OVCAR-5 ovarian 50.8% | OVCAR-4 ovarian 82.4% | SK-OV-3 ovarian 69% | IGROV1 ovarian 85.7% | OVCAR-3 ovarian 92.4% | HS 578T breast 87.5% | NCI/ADR-RES ovarian 96.9% | T-47D breast 64.7%

CCOC(=O)c1sc(-c2ccc(OS(=O)(=O)c3ccccc3[N+](=O)[O-])c(C=O)c2)nc1C
active: IGROV1 ovarian 3.88%
inactive: RPMI-8226 leukemia 37.2% | OVCAR-8 ovarian 56.5% | OVCAR-5 ovarian 73.6% | OVCAR-4 ovarian 33% | SK-OV-3 ovarian 117% | OVCAR-3 ovarian 23.5% | HS 578T breast 96.3% | NCI/ADR-RES ovarian 61.6% | T-47D breast 28.4%

O=C1c2ccccc2C(=O)c2c1ccc1[nH]c(CCl)nc21
active: RPMI-8226 leukemia -40.3% | OVCAR-4 ovarian -20.4% | OVCAR-3 ovarian -35.9% | T-47D breast -21.5%
inactive: OVCAR-8 ovarian 20.1% | OVCAR-5 ovarian 70.4% | SK-OV-3 ovarian 37.6% | IGROV1 ovarian 15.2% | HS 578T breast 18.2% | NCI/ADR-RES ovarian 34.5%

COc1ccc(OC)c(N(CCN2C(=O)c3ccccc3C2=O)C(=O)CCl)c1
inactive: RPMI-8226 leukemia 32.9% | OVCAR-8 ovarian 65.6% | OVCAR-5 ovarian 65.9% | SK-OV-3 ovarian 91.3% | OVCAR-3 ovarian 14.6% | HS 578T breast 52.6% | NCI/ADR-RES ovarian 49.2% | T-47D breast 95.4%
active: OVCAR-4 ovarian -49.5% | IGROV1 ovarian -73.4%

O=C(N/N=C/c1ccccc1O)C(=O)Nc1ccc(F)cc1
inactive: RPMI-8226 leukemia 52.2% | OVCAR-8 ovarian 38.7% | OVCAR-5 ovarian 64.8% | OVCAR-4 ovarian 27.2% | SK-OV-3 ovarian 59.1% | IGROV1 ovarian 53% | OVCAR-3 ovarian 27.7% | HS 578T breast 74.6% | NCI/ADR-RES ovarian 18.1% | T-47D breast 52.6%

COc1ccc(/C=C/C(=O)c2ccc3cc(OC)c(OC)cc3c2)cc1OC
inactive: OVCAR-8 ovarian 11.4% | OVCAR-5 ovarian 29.6% | OVCAR-4 ovarian 25.5% | SK-OV-3 ovarian 63.3% | IGROV1 ovarian 53.8% | OVCAR-3 ovarian 15.5% | HS 578T breast 77.2% | NCI/ADR-RES ovarian 11.5% | T-47D breast 47.5%
active: RPMI-8226 leukemia 4.57%
